Experimental data published in PubChem BioAssay (Tox21).
Results filed as inconclusive are left out. A call without a number means that no potency is given here. Values without a mark were called inactive. Calls of active or inactive are those of the source. Unless noted, calls come from the whole dose curve.

Tests used:
[1] = qHTS assay to identify small molecule antagonists of the peroxisome proliferator-activated receptor delta (PPARd) signaling pathway - cell viability counter screen (AID 743213; active = well fitted curve in the direction sought with a large enough effect in the repeat runs; an effect the other way counts as inactive or inconclusive; note: nearly all actives have a fitted effect of over 50% in size)
Procedure, shortened: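 PPARd-bla HEK293H cells (3000/well) got compound plus 300 nM L165041 agonist for 17 h at 37 C. Viability in the same wells came from CellTiter-Glo luminescence after 30 min at room temperature.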

[2] = qHTS assay to identify small molecule agonists of the farnesoid-X-receptor (FXR) signaling pathway - cell viability counter screen (AID 743218; active = well fitted curve in the direction sought with a large enough effect in the repeat runs; an effect the other way counts as inactive or inconclusive; note: nearly all actives have a fitted effect of over 45% in size)
Procedure, shortened: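 HEK 293T FXR-bla cells; 5 h pre-incubation, 16 h compound exposure at 37 C; LiveBLAzer substrate 2 h RT, then CellTiter-Glo 30 min RT, luminescence.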

[3] = qHTS assay to identify small molecule antagonists of the farnesoid-X-receptor (FXR) signaling pathway - cell viability counter screen (AID 743221; active = well fitted cell-killing curve with a large enough effect in the repeat runs, not every such curve was filed as active; note: nearly all actives have a fitted effect of over 50% in size)
Procedure, shortened: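 Cytotoxicity is taken from ATP luminescence (CellTiter-Glo, 30 min, room temperature) in FXR-bla HEK 293T cells previously incubated 16 h at 37 C with compound and chenodeoxycholic acid at 50 uM final.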

[4] = target: Vitamin D3 receptor (Homo sapiens) (UniProt P11473); assay: qHTS assay to identify small molecule agonists of the vitamin D receptor (VDR) signaling pathway (AID 743222)
Procedure, shortened: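 VDR-bla cells, 2,000/well; 4 h preincubation 37C; cpd (DMSO) 16 h; LiveBLAzer B/G substrate 2 h RT; fluorescence intensity read.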

[5] = target: Vitamin D3 receptor (Homo sapiens) (UniProt P11473); assay: qHTS assay to identify small molecule antagonists of the vitamin D receptor (VDR) signaling pathway (AID 743223; active = well fitted inhibition curve with a large enough effect in the signal ratio in the repeat runs, not every such curve was filed as active; the % refers to the signal ratio)
Procedure, shortened: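 Quantitative HTS in VDR-bla reporter cells stimulated with 1alpha,25-dihydroxyvitamin D3, 3 nM final. Compound exposure 16 h, 37C, 5% CO2. Read-out: beta-lactamase FRET substrate fluorescence, 2 h RT.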

[6] = qHTS assay to identify small molecule agonists of the vitamin D receptor (VDR) signaling pathway - cell viability counter screen (AID 743224; active = well fitted curve in the direction sought with a large enough effect in the repeat runs; an effect the other way counts as inactive or inconclusive; note: series mostly up to about 63 µM; nearly all actives have a fitted effect of over 50% in size)
Procedure, shortened: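 Luminescence from CellTiter-Glo, read after 30 min at room temperature, reports viability of VDR-bla cells treated with compounds for 16 h at 37C in the wells used for the beta-lactamase FRET read.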

[7] = qHTS assay to identify small molecule agonists of the NFkB signaling pathway (AID 1159509; active = well fitted curve in the direction sought with a large enough effect in the signal ratio in the repeat runs, not every such curve was filed as active; the % refers to the signal ratio; note: series mostly up to about 61 µM)
Procedure, shortened: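 NFkB-bla ME-180 cells carry a beta-lactamase reporter under an NF-kB response element. They were plated overnight, then exposed to compounds for 5 h at 37 C. Read-out is LiveBLAzer FRET after 1.5 hr at room temperature (405 nm excitation; 460/530 nm emission).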

[8] = qHTS assay to identify small molecule agonists of the NFkB signaling pathway - cell viability counter screen (AID 1159515); note: series mostly up to about 61 µM; nearly all actives have a fitted effect of over 55% in size
Procedure, shortened: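 Luminescence from CellTiter-Glo (30 min, room temperature) gives viability, measured in the same wells as the beta-lactamase reporter read. Cells were NFkB-bla ME-180, 2,000 per well, treated 5 hr with compounds.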

[9] = qHTS assay to identify small molecule agonists of the endoplasmic reticulum stress response signaling pathway (AID 1159516; active = well fitted activation curve with a large enough effect in the signal ratio in the repeat runs, not every such curve was filed as active; the % refers to the signal ratio)
Procedure, shortened: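 Read-out is beta-lactamase cleavage of a FRET substrate (405 nm excitation; 460 and 530 nm emissions) in ESRE-bla HeLa cells after a 5 hr compound exposure at 37 C. Substrate incubation ran 2 hr at room temperature.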

[10] = qHTS assay to identify small molecule agonists of the endoplasmic reticulum stress response signaling pathway - cell viability counter screen (AID 1159517);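 note: HeLa cells carrying an ER stress response element beta-lactamase reporter; series mostly up to about 61 µM; nearly all actives have a fitted effect of over 50% in size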
Procedure, shortened: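 HeLa cells carrying an ESRE-driven beta-lactamase reporter receive compound for 5 hr at 37 C. Cell viability is then gauged with CellTiter-Glo by luminescence, 30 min at room temperature.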

[11] = qHTS assay to identify small molecule antagonists of the retinoid-related orphan receptor gamma (ROR-gamma) signaling pathway - cell viability counter screen (AID 1159520; active = well fitted curve in the direction sought with a large enough effect in the repeat runs; an effect the other way counts as inactive or inconclusive; note: nearly all actives have a fitted effect of over 50% in size)
Procedure, shortened: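 Cytotoxicity was read from cellular ATP (CellTiter-Glo luminescence) after 16 hr at 37 C with 1 uM doxycycline induction. The inducer was added 2 hr after compound transfer to Tet-on ROR gamma CHO cells.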

[12] = target: Nuclear receptor ROR-gamma (Homo sapiens) (UniProt P51449); assay: qHTS assay to identify small molecule antagonists of the retinoid-related orphan receptor gamma (ROR-gamma) signaling pathway (AID 1159521; active = well fitted curve in the direction sought with a large enough effect in the repeat runs; an effect the other way counts as inactive or inconclusive)
Procedure, shortened: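 Inducible-expression reporter assay: doxycycline (1 uM final) switched on RORγ in CHO cells bearing a ROR response element-luciferase construct, with test compounds present from 2 h beforehand. Decreased luminescence after 16 h defined antagonist activity.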

[13] = qHTS assay to identify small molecule agonists of the AP-1 signaling pathway - cell viability counter screen (AID 1159525); note: nearly all actives have a fitted effect of over 55% in size
Procedure, shortened: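 Luminescent ATP readout (Cell Titer Glo, 30 min RT), normalised to DMSO and tetra n-octyl ammonium bromide controls. Cells were ME-180 AP-1-bla in 0.5% dialyzed FBS Opti-MEM, with a 5 h, 37 °C compound exposure.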

[14] = qHTS assay to identify small molecule agonists of the AP-1 signaling pathway (AID 1159526)
[15] = target: Retinoic acid receptor RXR-alpha (Homo sapiens) (UniProt P19793); assay: qHTS assay to identify small molecule agonists of the RXR signaling pathway (AID 1159527); note: nearly all actives have a fitted effect of over 35% in size; note: potency is the fitted concentration of half-maximal effect
Procedure, shortened: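 Compounds in DMSO were added to RXR-alpha-UAS-bla HEK 293T cells kept in 2% charcoal-stripped serum, and incubated 16 hr at 37 C with 5% CO2. Reporter signal came from a 2 hr B/G FRET substrate step.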

[16] = target: Peroxisome proliferator-activated receptor delta (Homo sapiens) (UniProt Q03181); assay: qHTS assay to identify small molecule agonists of the peroxisome proliferator-activated receptor delta (PPARd) signaling pathway (AID 743212)
Procedure, shortened: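 HEK293H PPARd-bla cells; 5 h preincubation 37 C/5% CO2; compound (DMSO) 37 C; LiveBLAzer B/G FRET substrate 2 h RT; fluorescence intensity.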

[17] = target: Peroxisome proliferator-activated receptor delta (Homo sapiens) (UniProt Q03181); assay: qHTS assay to identify small molecule antagonists of the peroxisome proliferator-activated receptor delta (PPARd) signaling pathway (AID 743215; active = well fitted inhibition curve with a large enough effect in the signal ratio in the repeat runs, not every such curve was filed as active; the % refers to the signal ratio;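 note: cells stimulated with agonist L165041 at 300 nM final during compound exposure; series mostly up to about 62 µM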)
Procedure, shortened: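 Read-out is beta-lactamase FRET fluorescence, measured 2 h after substrate addition at room temperature. Beforehand, UAS-bla HEK293H cells carrying the PPARd reporter were exposed to compounds with L165041 at 300 nM final for 17 h at 37 C.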

[18] = target: Bile acid receptor (Homo sapiens) (UniProt Q96RI1); assay: qHTS assay to identify small molecule antagonists of the farnesoid-X-receptor (FXR) signaling pathway (AID 743217; active = well fitted inhibition curve with a large enough effect in the signal ratio in the repeat runs, not every such curve was filed as active; the % refers to the signal ratio)
Procedure, shortened: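 HEK 293T FXR-UAS-bla, 5000 cells/well; compound + CDCA 50 uM final; 16 h, 37 °C; B/G FRET substrate 2 h RT; fluorescence.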

[19] = target: Bile acid receptor (Homo sapiens) (UniProt Q96RI1); assay: qHTS assay to identify small molecule agonists of the farnesoid-X-receptor (FXR) signaling pathway (AID 743220; active = well fitted activation curve with a large enough effect in the signal ratio in the repeat runs, not every such curve was filed as active; the % refers to the signal ratio)
Procedure, shortened: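 Beta-lactamase reporter under UAS control in GeneBLAzer FXR HEK 293T cells (5000/well) measured with LiveBLAzer FRET substrate after 2 h at room temperature. Compound exposure lasted 16 h at 37C.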

[20] = qHTS assay to identify small molecule antagonists of the vitamin D receptor (VDR) signaling pathway - cell viability counter screen (AID 743225; active = well fitted curve in the direction sought with a large enough effect in the repeat runs; an effect the other way counts as inactive or inconclusive; note: nearly all actives have a fitted effect of over 50% in size)
Procedure, shortened: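 Same-well multiplex: following 16 h treatment of HEK 293T cells carrying a UAS-driven beta-lactamase reporter with compound and agonist (3 nM final), and a 2 h FRET substrate step, CellTiter-Glo was added and luminescence read after 30 min.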

Sequence of Peroxisome proliferator-activated receptor delta (Homo sapiens) (Q03181 whole entry, looked up): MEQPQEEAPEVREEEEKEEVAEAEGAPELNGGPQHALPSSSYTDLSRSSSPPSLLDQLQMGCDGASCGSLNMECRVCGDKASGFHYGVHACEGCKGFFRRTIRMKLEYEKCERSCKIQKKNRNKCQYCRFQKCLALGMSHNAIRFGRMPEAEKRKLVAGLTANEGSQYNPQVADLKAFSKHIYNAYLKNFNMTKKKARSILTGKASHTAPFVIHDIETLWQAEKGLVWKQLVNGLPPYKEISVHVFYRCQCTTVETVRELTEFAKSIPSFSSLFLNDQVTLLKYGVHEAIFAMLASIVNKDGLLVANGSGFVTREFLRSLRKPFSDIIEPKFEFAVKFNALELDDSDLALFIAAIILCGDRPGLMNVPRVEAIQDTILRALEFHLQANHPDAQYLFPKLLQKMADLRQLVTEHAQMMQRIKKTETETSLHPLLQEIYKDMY
Sequence of Retinoic acid receptor RXR-alpha (Homo sapiens) (P19793 whole entry, looked up): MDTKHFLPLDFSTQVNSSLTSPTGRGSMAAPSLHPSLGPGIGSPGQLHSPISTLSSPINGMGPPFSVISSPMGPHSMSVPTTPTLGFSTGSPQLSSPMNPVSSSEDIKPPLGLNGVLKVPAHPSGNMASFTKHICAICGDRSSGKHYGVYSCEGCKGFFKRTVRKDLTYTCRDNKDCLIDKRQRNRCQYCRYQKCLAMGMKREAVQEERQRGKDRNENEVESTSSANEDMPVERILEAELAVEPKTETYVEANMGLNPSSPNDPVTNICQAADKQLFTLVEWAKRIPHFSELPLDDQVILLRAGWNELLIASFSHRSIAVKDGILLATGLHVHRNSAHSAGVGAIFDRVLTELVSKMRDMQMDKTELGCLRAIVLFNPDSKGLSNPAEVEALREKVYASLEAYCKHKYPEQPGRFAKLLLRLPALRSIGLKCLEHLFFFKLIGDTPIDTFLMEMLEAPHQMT
Sequence of Vitamin D3 receptor (Homo sapiens) (P11473 whole entry, looked up): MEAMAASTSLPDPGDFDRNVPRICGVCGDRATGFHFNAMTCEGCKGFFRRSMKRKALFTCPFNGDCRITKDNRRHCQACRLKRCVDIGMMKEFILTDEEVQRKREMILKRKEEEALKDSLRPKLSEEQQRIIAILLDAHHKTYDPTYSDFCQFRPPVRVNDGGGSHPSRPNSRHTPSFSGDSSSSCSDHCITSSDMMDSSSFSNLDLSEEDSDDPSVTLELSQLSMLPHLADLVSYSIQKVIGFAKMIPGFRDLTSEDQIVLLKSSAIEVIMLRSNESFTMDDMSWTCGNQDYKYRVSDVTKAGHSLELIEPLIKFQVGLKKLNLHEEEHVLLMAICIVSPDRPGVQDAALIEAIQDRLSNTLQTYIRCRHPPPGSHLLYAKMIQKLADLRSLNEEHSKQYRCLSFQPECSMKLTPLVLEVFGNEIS
Sequence of Bile acid receptor (Homo sapiens) (Q96RI1 whole entry, looked up): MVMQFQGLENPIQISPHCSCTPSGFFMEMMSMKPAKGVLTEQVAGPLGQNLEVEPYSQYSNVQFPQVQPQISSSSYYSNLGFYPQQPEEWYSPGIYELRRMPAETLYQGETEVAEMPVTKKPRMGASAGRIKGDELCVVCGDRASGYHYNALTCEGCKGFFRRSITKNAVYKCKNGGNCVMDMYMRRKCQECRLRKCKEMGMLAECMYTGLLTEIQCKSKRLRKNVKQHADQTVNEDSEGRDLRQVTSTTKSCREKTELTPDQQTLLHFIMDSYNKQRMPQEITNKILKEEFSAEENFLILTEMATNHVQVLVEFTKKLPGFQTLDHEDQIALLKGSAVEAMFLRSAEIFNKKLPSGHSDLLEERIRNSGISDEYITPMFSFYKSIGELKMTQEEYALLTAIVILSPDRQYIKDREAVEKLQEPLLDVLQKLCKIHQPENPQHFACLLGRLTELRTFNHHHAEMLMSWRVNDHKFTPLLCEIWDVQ

Row | Structure (SMILES) | outcome [1] | Potency [2] | outcome [3] | outcome [4] | outcome [5] | outcome [6] | outcome [7] | outcome [8] | outcome [9] | outcome [10] | outcome [11] | outcome [12] | outcome [13] | outcome [14] | Potency [15] | outcome [16] | outcome [17] | outcome [18] | outcome [19] | outcome [20]
1 | CC(C)CCC(=O)CCC(C)C | inactive | inactive | inactive | inactive | inactive | inactive | inactive | inactive | inactive | inactive | inactive | inactive | inactive | inactive | inactive |  |  |  |  | 
2 | C=C(C)C(=O)OCCCCCCOC(=O)C(=C)C | inactive | inactive | inactive | inactive | inactive | inactive | inactive | inactive | inactive | inactive | inactive | inactive | inactive | inactive |  |  |  |  |  | 
3 | N#CCCOCCOCCC#N | inactive | inactive | inactive | inactive | inactive | inactive | inactive | inactive | inactive | inactive | inactive |  | inactive | inactive | inactive | inactive | inactive | inactive | inactive | inactive
4 | CCC(=O)OCCC(C)CCC=C(C)C (configuration not stated) | inactive |  | inactive | inactive | inactive |  | inactive | inactive | inactive | inactive | inactive | inactive | inactive | inactive |  | inactive |  |  |  | inactive
5 | OCCCCCCCl | inactive | inactive | inactive | inactive | inactive | inactive | inactive | inactive | inactive | inactive | inactive | inactive | inactive | inactive | inactive |  |  |  |  | inactive
6 | CN[C@@H]1[C@H](O)[C@H](NC)[C@H]2O[C@@]3(O)C(=O)C[C@@H](C)O[C@H]3O[C@@H]2[C@H]1O | inactive | inactive | inactive | inactive | inactive | inactive | inactive | inactive | inactive | inactive | inactive | inactive | inactive | inactive |  |  |  | inactive |  | 
7 | CCCCCCCCCCC | inactive | inactive | inactive |  |  | inactive | inactive | inactive | inactive | inactive | inactive | inactive | inactive | inactive | 12.3 µM (active) |  |  |  |  | inactive
